ChEMBL document CHEMBL4513148, “CO-ADD screening of Stellenbosch University (South Africa) compounds”
Potency and affinity values are given separately.

Tests used:
Staphylococcus aureus = details: Concentration 32 ug.mL-1; ASSAY_TEST Inhibition of Bacterial Growth; detection method Absorption (OD600); MEDIA CAMHB; plate type 384well; NBS; CORNING #3640; time 18 hr
Escherichia coli = details: Concentration 32 ug.mL-1; ASSAY_TEST Inhibition of Bacterial Growth; detection method Absorption (OD600); MEDIA CAMHB; plate type 384well; NBS; CORNING #3640; time 18 hr

| Compound | Inhibition (Staphylococcus aureus) [%] | Inhibition (Escherichia coli) [%] |
| --- | --- | --- |
| CC(C)(CO)[C@H](O)C(=O)NCCCc1cn(C[C@H]2O[C@@H](n3ccc(N)nc3=O)[C@H](O)[C@@H]2O)nn1 | 12.15 | -9.07 |
| CCCCCCCNS(=O)(=O)CCNC(=O)[C@H](O)C(C)(C)CO | 15.67 | -4.61 |
| CC(C)(CO)[C@@H](O)C(=O)NCCC(=S)NCCc1ccccc1 | 10.96 | -8.24 |
| C#CCNC(=O)[C@H](O)C(C)(C)CO | 0.74 | 3.62 |
| CC(C)(CO)[C@@H](O)C(=O)NCCC(=O)NNCc1ccccc1 | 15.8 | -5.42 |
| CC(C)(CO)[C@@H](O)C(=O)N/C=C/C(=O)NCCc1ccccc1 | 31.24 | -5.06 |
| CC(C)(CN)C(O)C(=O)NCCC(=O)NCCc1ccccc1 (stereo unspecified) | 10.68 | -6.66 |
| CC(C)(CO)[C@H](O)C(=O)NCCc1cn(C[C@H]2O[C@@H](n3ccc(N)nc3=O)[C@H](O)[C@@H]2O)nn1 | -0.66 | -7.3 |
| CC(C)(C)C(O)C(=O)NCCC(=O)NCCc1ccccc1 (stereo unspecified) | 10.92 | -6.19 |
| CCCCCCNNC(=O)CCNC(=O)[C@H](O)C(C)(C)CO | 13.79 | -4.33 |
| CC(C)(COP(=O)(O)O)[C@@H](O)C(=O)NCCC(=O)NCCc1ccccc1 | 15.25 | -8.26 |
| CCCCCCCNC(=S)CCNC(=O)[C@H](O)C(C)(C)CO | 14.7 | -4.19 |
| CC(C)(CO)C(O)C(=O)NCCCOP(=O)(O)OCC1OC(n2ccc(N)nc2=O)C(O)C1O (stereo unspecified) | -4.3 | -11.28 |
| CC(C)(CO)[C@H](O)C(=O)NCCC(=O)OCc1cn(C[C@H]2O[C@@H](n3ccc(N)nc3=O)[C@H](O)[C@@H]2O)nn1 | 8.97 | -9.8 |
| CC(CC(=O)NCCc1ccccc1)NC(=O)[C@H](O)C(C)(C)CO (stereo partly specified) | 13.65 | -6.39 |
| CC(C)(CO)[C@H](O)C(=O)NCc1cn(C[C@H]2O[C@@H](n3ccc(N)nc3=O)[C@H](O)[C@@H]2O)nn1 | 13.05 | -11.94 |
| CCCCCCCNC(=O)CCNC(=O)C(O)C(C)(C)C (stereo unspecified) | 18.01 | -4.21 |
| CC(C)(CO)[C@H](O)C(=O)NCCC(=O)NCc1cn(C[C@H]2O[C@@H](n3ccc(N)nc3=O)[C@H](O)[C@@H]2O)nn1 | 2.11 | -13.27 |
